Laboratory results from ChEMBL document CHEMBL4513216, “Probing the Open Global Health Chemical Diversity Library for Multistage-Active Starting Points for Next-Generation Antimalarials” (ACS Infect Dis, 2020).
The campaign covered roughly 69,000 compounds. About 8,600 (12%) showed an effect of 50% or more. For the sample, strong results were picked, then their nearest neighbours and some compounds at random.

Test system: Plasmodium berghei
Assay: Screen against P. berghei liver stage (PbLuc), transformed with Luciferase, at 10uM
Assay type: functional, HepG2
Conditions: tested at 10 uM

Compared with `O=C(NCCCn1cccn1)C1(c2ccccc2)CCOCC1`, `O=C(NCc1cc(-c2ccccc2)no1)NCC1CCCO1` (stereo not drawn) is lower in INHIBITION: 16.8% for the first, 1.06% for the second.

Going from `Cc1c(C(=O)N2CCCC(n3nnc4cc(F)ccc43)C2)cnn1C` (stereo not drawn) to `Cn1ccnc1C1CCCN(C(=O)c2ccncc2F)C1` (stereo not drawn), the INHIBITION rises from 2.71% to 42.5%.

Going from `CCC(NC(=O)COC)c1ccccc1OCC(=O)N1CCCC1` (stereo not drawn) to `COC[C@@]12CCC[C@@H]1CN(C(=O)Cc1ccccn1)C2`, the INHIBITION rises from -4.65% to 39.4%.

Going from `CN(C)C[C@@H]1CN(C(=O)c2cc(-c3ccccc3)n[nH]2)C[C@@H]1CO` to `COc1ccccc1-c1cc(C(=O)Nc2nc[nH]n2)[nH]n1`, the INHIBITION falls from 43.9% to -36%.

Compared with `COc1ccc(S(=O)(=O)NC(=O)COC2CCCC2)cc1`, `CS(=O)(=O)c1ccc(OCCCN2CCc3cncnc3C2)cc1` is higher in INHIBITION: -0.96% for the first, 31.2% for the second.

Going from `Cc1ccc(NC(=O)N2C[C@@H]3CC[C@H]2CN(Cc2cscn2)C3)cc1` to `Cc1cccc(CC(=O)Nc2cnn(C3CCOC3)c2)c1` (stereo not drawn), the INHIBITION rises from -28.6% to -13.6%.

Going from `Nc1ccnc(N2C[C@H]3CC[C@@H](C2)N(CC2CCC2)C3=O)n1` to `Cc1nc(CN(C)C2CCN(CC3CCC3)C2)no1` (stereo not drawn), the INHIBITION rises from -32.4% to 18.2%.

First: CCn1ccc(NC(=O)CCn2nc(C)c3ccccc32)n1
Second: Cc1ccccc1C(=O)NC(C)c1cnn(C)c1 (stereo not drawn)
The INHIBITION of the first is lower: -21.3% for the first, 40.8% for the second.

First: CCN(CC)C(=O)Cn1ccc2cc(NC(=O)NC3CC3)ccc21
Second: CCC(=O)N1CCC(NC(=O)c2cccc(-n3ccnc3)c2)C1 (stereo not drawn)
The INHIBITION of the first is lower: -22.91% for the first, 2.43% for the second.

Going from `Cc1cc(C)n(CC2CCCN2C(=O)c2cccc3c2OCCO3)n1` (stereo not drawn) to `O=C1COc2c(cccc2C(=O)N2CCCC(n3cccn3)C2)N1` (stereo not drawn), the INHIBITION falls from 10.85% to -4.94%.

Compared with `CS(=O)(=O)CC(=O)N1C[C@H]2CCC[C@@]2(COCc2ccccn2)C1`, `O=C(Cc1ccsc1)N1C[C@H]2CCC[C@@]2(COCc2ccccn2)C1` is higher in INHIBITION: 25% for the first, 63.8% for the second.

First: CNC(=O)CNCc1c[nH]nc1-c1cc2ccccc2o1
Second: NCCc1n[nH]c(=O)n1-c1cccc2ccccc12
The INHIBITION of the first is lower: 1.51% for the first, 30% for the second.

First: CNc1nc2c(c(C(=O)N3CCCC3)n1)CN(C(=O)CCSC)CC2
Second: CCc1nc(CN(C)C2CCN(CCC(=O)N3CCCCC3)C2)no1 (stereo not drawn)
The INHIBITION of the first is lower: -36.6% for the first, 36.1% for the second.

Going from `CS(=O)(=O)N1CCOC2(CCN(c3nccs3)CC2)c2ccccc21` to `CN(C)CCN1CCOC2(CCN(c3nccs3)CC2)c2ccccc21`, the INHIBITION rises from 5.36% to 58.5%.

Going from `CN(C)CCN1CCN(C)C2(CCN(c3nccs3)CC2)C1=O` to `CN(C)CCN1CCCC12CCCN(Cc1ccoc1)C2` (stereo not drawn), the INHIBITION rises from 17.2% to 21.6%.

First: CC(C)C(NC(=O)C1CCCC1)c1cc(O)nc(-c2cccnc2)n1 (stereo not drawn)
Second: CC(NC(=O)C1CC1)C(=O)N(C)Cc1ccsc1 (stereo not drawn)
The INHIBITION of the first is higher: 28.925% for the first, 16.1% for the second.

First: Cc1nccc(C2CN(C(=O)c3cncnc3)C2)n1
Second: Cc1cnn(CC2CN(c3ccc(C#N)cn3)CCO2)c1 (stereo not drawn)
The INHIBITION of the first is lower: -14.2% for the first, 21% for the second.

Going from `Cc1cccc(CN2C(=O)OCC2CO)c1F` (stereo not drawn) to `Cc1nc(CN(C)C2CCN(Cc3cccc4cccnc34)C2)no1` (stereo not drawn), the INHIBITION rises from -21.8% to 25.3%.

Going from `COc1ccc2c(C)c(C(=O)NCCCc3csc(N)n3)oc2c1` to `Cc1ccc(-c2cc(C(=O)NCCCc3csc(N)n3)[nH]n2)o1`, the INHIBITION rises from 43.6% to 64.6%.

Going from `Cc1ccc(-c2cc(C(=O)NCCCc3csc(N)n3)[nH]n2)s1` to `Cn1cccc1-c1cc(C(=O)NCCCc2csc(N)n2)[nH]n1`, the INHIBITION falls from 56.5% to 35%.

Compared with `Cc1[nH]c2c(F)cccc2c1CC(=O)NCCCc1csc(N)n1`, `COCc1nc(C(=O)NS(=O)(=O)c2ccc(F)cc2F)cs1` is lower in INHIBITION: 1.24% for the first, -1.95% for the second.

Compared with `Cc1ccc(-c2cc(C(=O)NCCN3CCCS3(=O)=O)[nH]n2)o1`, `Cc1cc(C(=O)NCC(Cc2cccc(F)c2)N2CCCCC2=O)no1` (stereo not drawn) is higher in INHIBITION: -7.25% for the first, 34.9% for the second.

Going from `CNC(=O)C1CN(C(C)C)CCN1c1nc(C)cc(C)n1` (stereo not drawn) to `Cc1nc(C2CCN(C(=O)COC(C)C)CC2)cc(N2CCOCC2)n1`, the INHIBITION rises from 3.48% to 3.96%.

Going from `O=C(CC1NC(N2CCc3ccccc3C2)=NC1=O)Nc1ccccc1` (stereo not drawn) to `CNC(=O)[C@@H]1[C@@H](c2ccccc2)CN2CCN(Cc3ccccn3)C[C@H]12`, the INHIBITION rises from 19.3% to 20%.

Compared with `Cc1nc(C(C)C)sc1C(=O)N1CCN(C2CN3CCC2CC3)CC1` (stereo not drawn), `CC1=CCN(S(=O)(=O)c2cccc(C(=O)N3CCCN(C)CC3)c2)CC1` is higher in INHIBITION: -6.91% for the first, 14% for the second.

Going from `Cc1nc(CN(C)C2CCN(Cc3cnc(C)s3)C2)no1` (stereo not drawn) to `Cc1nc(CN(C)C2CCN(Cc3nc4ccccc4s3)C2)no1` (stereo not drawn), the INHIBITION rises from -29.8% to 60%.

First: CCc1nc(CN(C(C)=O)C2CCN(CC3CCOCC3)C2)no1 (stereo not drawn)
Second: CC(=O)N(Cc1noc(C2CC2)n1)C1CCN(CC2CCOCC2)C1 (stereo not drawn)
The INHIBITION of the first is lower: 17.4% for the first, 56.6% for the second.

First: COCCN1CCC(N(Cc2noc(C3CC3)n2)C(C)=O)C1 (stereo not drawn)
Second: CC(=O)N(Cc1noc(C)n1)C1CCN(Cc2cc(C)on2)C1 (stereo not drawn)
The INHIBITION of the first is higher: 23.4% for the first, -6.62% for the second.

Going from `Cc1cnc(CN(C)C2CCN(Cc3nc4ccccc4s3)C2)o1` (stereo not drawn) to `Cc1nnc(CN(C)C2CCN(Cc3nc4ccccc4n3C)C2)o1` (stereo not drawn), the INHIBITION falls from 15.3% to -25.8%.

Compared with `CCc1nc(CN(C(C)=O)C2CCN(CCc3ccncc3)C2)no1` (stereo not drawn), `CCc1nc(CN(C)C2CCN(CCc3ccncc3)C2)no1` (stereo not drawn) is lower in INHIBITION: 66.7% for the first, -12.2% for the second.

Compared with `Cc1nc(CN(C)C2CCN(Cc3nc4ccccc4n3C)C2)no1` (stereo not drawn), `Cc1nc(CN(C)C2CCN(Cc3ccc4ccccc4n3)C2)no1` (stereo not drawn) is higher in INHIBITION: 48.2% for the first, 70.1% for the second.

Going from `CCc1nc(CN(C(C)=O)C2CCN(CCc3ccccc3)C2)no1` (stereo not drawn) to `CC(=O)N(Cc1noc(C)n1)C1CCN(Cc2ccccn2)C1` (stereo not drawn), the INHIBITION falls from 19.4% to -39.7%.

Compared with `CN1CCOC(CNCc2csc(C3CCCC3)n2)C1` (stereo not drawn), `Cc1nc(CN(C)C2CCN(CC3CCCC3)C2)no1` (stereo not drawn) is lower in INHIBITION: 45.1% for the first, -22.9% for the second.

Compared with `O=C(c1ccc(Cl)cc1)N1CCC(N2CCCOC2=O)CC1`, `NC(=O)C1CCN(C(=O)c2cc(-n3cnnn3)ccc2Cl)CC1` is lower in INHIBITION: 48.2% for the first, 28.4% for the second.

Going from `COC1CCN(c2ccc(F)cc2CN(C)S(C)(=O)=O)CC1` to `NC(=O)NC1CCN(Cc2ccc(Br)c(F)c2)CC1`, the INHIBITION falls from 4.52% to 1.45%.

Compared with `CN(CC(C)(CO)CO)C(=O)Nc1cc(F)cc(Cl)c1`, `CS(=O)(=O)CCCSCc1cc(F)cc(Br)c1` is higher in INHIBITION: -35.9% for the first, 31.2% for the second.

Going from `CN(C)CCN1CCN(Cc2cccc(C#N)c2)Cc2cccnc21` to `N#Cc1ccc(OCCN2CCn3c(nnc3C3CC3)C2)cc1`, the INHIBITION rises from -4.32% to 11.2%.

First: COc1cccc(CNCCc2cc(F)cc3c2OCOC3)c1OC
Second: COc1cccc(CN2CC(O)CN(C(=O)C3CCC3)CC2=O)c1OC (stereo not drawn)
The INHIBITION of the first is lower: 30% for the first, 49.5% for the second.

First: COc1c(CNCCC(=O)NC2CCCCC2)c(C(C)C)nn1C
Second: CC(C)c1nc(CN(C)C2CCN(CCNS(C)(=O)=O)C2)no1 (stereo not drawn)
The INHIBITION of the first is lower: -7.81% for the first, 53.3% for the second.

Going from `Cc1ccc(CN2CC(C(=O)NCC3CC3)C3(CCOCC3)C2)s1` (stereo not drawn) to `Cc1nc(CN(C)C2CCN(CC(=O)N3CCOCC3)C2)no1` (stereo not drawn), the INHIBITION rises from -18.5% to 17.3%.

First: CC(C)c1nc(CN(C)C2CCN(CCS(C)(=O)=O)C2)no1 (stereo not drawn)
Second: CCS(=O)(=O)CCN1CCC(N(C)Cc2noc(C(C)C)n2)C1 (stereo not drawn)
The INHIBITION of the first is higher: 33.7% for the first, 21.2% for the second.

First: CC(=O)N(Cc1noc(C)n1)C1CCN(Cc2ccon2)C1 (stereo not drawn)
Second: Cc1nc(CN(C)C2CCN(CCC(=O)N3CCOCC3)C2)no1 (stereo not drawn)
The INHIBITION of the first is higher: 65.5% for the first, 51.1% for the second.

Going from `Cc1nc(CN(C)C2CCN(CC3CCCCC3)C2)no1` (stereo not drawn) to `Cc1nc(C2CCN(C[C@H](C)CO)CC2)cc(N2CCOCC2)n1`, the INHIBITION falls from 63.4% to 60.3%.

Going from `O=C(NC1CC1)N1CCCC2(CCCCN2)C1` (stereo not drawn) to `CNC(=O)[C@@H]1CCO[C@@H]2CCN(C3CCOCC3)C[C@@H]21`, the INHIBITION falls from 13.7% to -46.9%.

Compared with `c1cnn(CC2CN(Cc3nc(C4CC4)no3)CCO2)c1` (stereo not drawn), `OC(COCc1ccccc1)CSc1nnc(C2CC2)n1C1CC1` (stereo not drawn) is higher in INHIBITION: -12.2% for the first, 52.8% for the second.

Going from `COc1cc(C(C)NCc2scnc2C)ccc1SC(F)F` (stereo not drawn) to `COc1cc(C(C)NCc2cscn2)ccc1SC(F)F` (stereo not drawn), the INHIBITION falls from 75.6% to 27%.

Going from `COc1ccc(C(C)NCc2nnc(C)s2)cc1F` (stereo not drawn) to `COc1ccc(C(C)NCc2c[nH]nc2C)cc1OC` (stereo not drawn), the INHIBITION falls from 39.4% to -43%.

Compared with `COc1cc(C(C)NCc2ncccc2C)ccc1SC(F)F` (stereo not drawn), `COc1ccc(C(C)NCc2scnc2C)cc1Cn1cccn1` (stereo not drawn) is lower in INHIBITION: 66.2% for the first, 35.3% for the second.

Going from `Cn1c(SCC(O)COCc2ccccc2Cl)nnc1C1CC1` (stereo not drawn) to `Cn1c(SCC(O)COCc2ccc(Cl)cc2)nnc1C1CC1` (stereo not drawn), the INHIBITION falls from 36.6% to -18.6%.

Going from `CCCc1ncc(CNC2(c3ccc(Cl)cc3)CC2)cn1` to `O=C(Cc1ccccc1Cl)Nc1cnn(C2CCOC2)c1` (stereo not drawn), the INHIBITION rises from 44.8% to 51.8%.

Going from `Cc1nc(C2CCN(C(=O)CO)CC2)cc(N2CCOCC2)n1` to `Cc1oncc1C(=O)N1CC2CC1(C(=O)N1CCCC1)C2`, the INHIBITION falls from 36.8% to -15.9%.

Compared with `O=C(Cc1cccs1)Nc1cnn(C2CCOC2)c1` (stereo not drawn), `O=C(Cc1cccs1)Nc1cnn(C2CCOCC2)c1` is higher in INHIBITION: 5.91% for the first, 71.3% for the second.

Compared with `O=C(Nc1ccc2c(c1)OCO2)Nc1cnn(C2CCOCC2)c1`, `O=C(Nc1cnn(C2CCOCC2)c1)c1ccc2c(c1)OCO2` is lower in INHIBITION: 36.5% for the first, -38.6% for the second.

First: O=S(=O)(CCN1CCCC1Cn1cncn1)c1ccccc1 (stereo not drawn)
Second: O=C(CCn1ccc2ccc(Br)cc21)NCc1ccc(C(=O)O)cc1
The INHIBITION of the first is lower: -43.6% for the first, 15.1% for the second.

First: O=C(c1ccncc1F)N1CC2CC1(C(=O)N1CCCC1)C2
Second: CC(NC(N)=O)C(=O)NCc1ccc(Br)c(F)c1 (stereo not drawn)
The INHIBITION of the first is higher: 58% for the first, -31.1% for the second.

Compared with `CS(=O)(=O)CCCSCc1ccc(Br)c(F)c1`, `CS(=O)(=O)CCSCc1ccc(Br)c(F)c1` is higher in INHIBITION: -59.7% for the first, 50.7% for the second.

For `NC(=O)CCSCc1ccc(Br)c(F)c1`, the INHIBITION was 52.8%.
